High-throughput results (PubChem BioAssay)
Compounds with a hit are over-represented: about 19% of the library has one in this group of screens.
HT1080 IDH1KD tx: kills HT-1080 cells with IDH1 knockdown; hit rate 2% among 360,000; AID 686971; HT-1080 IDH1 knockdown viability, ATP luminescence, 48 h; Potency, µM (top dose mostly 46.1 µM), inactives show top-dose activity, negative = toxicity, actives largely listed as cytotoxic;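 also: potency is read from the fitted curve at half-maximal effect; 0% = DMSO wells and -100% = cell-free medium wells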
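CellTiter-Glo luminescence after 48 h compound exposure at 37 degrees C of IDH1-knockdown HT-1080 cells in 5% FBS RPMI. %Activity scaled between DMSO wells and cell-free media wells, with curves fitted and assigned curve classes.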
DT40 TDP1 no CPT: qHTS for Inhibitors of human tyrosyl-DNA phosphodiesterase 1 (TDP1): qHTS in cells in absence of CPT. Potency, µM (top dose mostly 46.2 µM), without a hit: top-dose activity change, negative = growth inhibition, most hits filed as inhibitors. DT40 Tdp1-/- hTDP1 cells, no CPT, ATP luminescence, 48 h. AID 686978, 2013. hit rate 15% among 420,000; also: potency is read from the fitted curve at half-maximal effect; nearly all actives have a fitted effect of over 55% in size
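DT40 Tdp1-/-;hTDP1 cells, no CPT (DMSO vehicle only), 400 cells/well; compounds pin-transferred; ≥48 hr, 37 °C; CellTiter-Glo 30 min RT dark, luminescence read.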
TDP1 cell CPT: DT40-hTDP1 cell growth loss with CPT; chicken DT40 Tdp1-/-;hTDP1 cells + 20 nM CPT, ATP luminescence, 48 h; AID 686979; Potency, µM (series often up to 46.2 µM), inactives show top-dose activity change, negative = growth inhibition, actives largely listed as inhibitors; hit rate 12% among 420,000; also: potency is read from the fitted curve at half-maximal effect; nearly all actives have a fitted effect of over 55% in size
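Chicken DT40 Tdp1-/- cells complemented with human TDP1, 400 cells/well, exposed to compounds plus 20 nM camptothecin for at least 48 h at 37 C; viability read as ATP content by CellTiter-Glo luminescence.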
IL-1B inflam inh: inhibitors of inflammasome signaling (IL-1 beta secretion) | hit rate 4.7% among 360,000 | activity change, % at 57.5 µM | THP-1 LPS/ATP IL-1B secretion, AlphaLISA, 16 h; active compounds read low; in the data active = activity change below about -50%; inconclusive = mostly about -30% to -49%
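THP-1 cells pretreated 1 hr with compounds (up to 57.5 uM final), then stimulated with LPS (250 ng/mL final) plus ATP (1.25 mM final); secreted IL-1B measured by AlphaLISA after 16 hr, decreased signal indicating inhibition.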
HT1080NT lethal: kills 2HG-producing HT-1080-NT fibrosarcoma cells | HT-1080-NT fibrosarcoma viability, CellTiter-Glo ATP luminescence, 48 h | hit rate 1.6% among 360,000 | Potency, µM (titrated, usually from 46.1 µM), for inactives: at the top dose activity, negative = less viability, actives largely listed as cytotoxic;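 also: NT is the 2HG producing partner of a matched IDH1 knockdown line; potency is read from the fitted curve at half-maximal effect; 0% = DMSO-treated cells and -100% = media-only wells without cells; nearly all actives have a fitted effect of over 55% in size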
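Fibrosarcoma NT cells, 750 per well in 5% FBS RPMI, were exposed to compound for 48 hours. Viability: CellTiter-Glo luminescence.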
The depositor's hits bear a star; ? = inconclusive; nt = no result shown; ! = repeats disagree; [ ] = another dose, or the depositor's remark. Unless noted, calls follow the shape of the dose curve; as a rule, active = well fitted curve in the direction sought with a large enough effect; inconclusive = small, poorly fitted or top-dose-only effect, or another doubt; inactive = no such curve, though single readings can be large; an effect the other way counts as inactive or inconclusive. Unless noted, % is scaled to controls: 0 for no effect and ±100 for the full control effect.

SMILES	HT1080 IDH1KD tx	DT40 TDP1 no CPT	TDP1 cell CPT	IL-1B inflam inh	HT1080NT lethal
COC(=O)[C@]1(C)N[C@H](CN(C)S(=O)(=O)c2ccc(-c3ccccc3)cc2)[C@@H]2C(=O)N(Cc3ccccc3)C(=O)[C@@H]21	1%	?	?	-5	-6%
COC(=O)C1=C(c2ccc(S(C)(=O)=O)cc2)C[C@@H]2CC[C@H]1N2C(=O)NCc1ccccc1	8%	-19%	-16%	-3	-1%
COC(=O)Nc1nc2ccccc2[nH]1	?	5.8µM*	6.5µM*	12	?
O=c1[nH]c2ccccc2n1C1CCN(C(c2nnnn2C2CCCC2)C2CC2)CC1 (stereo not drawn)	12%	?	?	-3	13%
CCOC(=O)c1cccc(NC(=O)c2cnc(N3CCCCC3)c3ccccc23)c1	nt	23µM*	18µM*	nt	nt
CC(=O)OC1CCC23C(=O)OC45CCC(C6=CC(=O)OC6)C4(C)CCC2C5CCC3(O)C1 (stereo not drawn)	nt	10µM*	12µM*	nt	nt
Cc1c(CCN)ccc2c1[nH]c1ccccc12	0%	29µM*	?	0	-1%
O=C(NCc1ccc(Cl)cc1)C(=O)NCC(c1cccnc1)N1CCN(c2ccccc2)CC1 (stereo not drawn)	nt	7.3µM*	9.2µM*	nt	nt
CN(C)c1cccc(CN2CCN(c3ccccc3)CC2)c1	7%	?	-28%	-25	10%
Cc1cccc(C)c1-n1nnnc1C(c1cccs1)N1CCC(n2c(=O)[nH]c3ccccc32)CC1 (stereo not drawn)	?	21µM*	?	0	-28%
CCCN1CCc2cccc3c2[C@H]1Cc1ccc(O)c(O)c1-3	23µM*	?	-85%	-3	3.3µM*
C[C@]12CC[C@@H](O)CC1=CCC1C2CC[C@@]2(C)C1CC[C@@H]2N (stereo partly drawn)	14%	21µM*	?	12	7%
CCCNC(=O)c1cnn2c(C)c(Cc3c(C)cc(C)cc3C)c(C)nc12	nt	1.8µM*	3.7µM*	nt	nt
COc1ccc(CCNCc2ccncc2)cc1	-2%	-2%	2%	4	1%
COc1ccc(C(=O)C2CCCN(Cc3cccc(C)n3)C2)c(OC)c1 (stereo not drawn)	-20%	21µM*	?	37	3%
CC12CC[C@H]3[C@@H](CCC4(O)C[C@H](O)CCC34/C=N/NC(=O)c3ccccc3[N+](=O)[O-])C1(O)CCC2C1=CC(=O)OC1 (stereo partly drawn)	?	-25%	10%	?	?
CCn1nc(-c2ccccc2)nc2c(=O)n(C)c(=O)nc1-2	5.8µM*	2.6µM*	1.3µM*	-114*	4.1µM*
CCOC(=O)c1cc2c(cn1)[nH]c1ccccc12	-6%	18µM*!	?	5	0%
C=CCn1c(O)c(C(C)=NCCCN(C)C)c(=O)[nH]c1=O	22%	25%	13%	18	15%
CCOC(=O)C1(CCOc2ccccc2)CCN(Cc2ccccc2OC)CC1	-15%	15µM*	16µM*	?	?
COc1ccc(C2SCC(=O)Nc3c2c(C)nn3C2CCOC(C)(C)C2)cc1OC (stereo not drawn)	-2%	2%	-3%	9	-3%
C[C@]12CCC3[C@@H](CC[C@@H]4C[C@H](O)CC[C@]34C)[C@@H]1CCC2=O (stereo partly drawn)	-2%	?	?	16	13%
COc1ccc(C2CC(=O)Nc3cc4c(cc32)OCO4)c(OC)c1 (stereo not drawn)	nt	15µM*	?	nt	nt
CN[C@@H](C)[C@H](O)c1ccccc1	nt	-11%	18%	nt	nt
O=C(c1ccccc1)C(CN1CCCC1)c1ccccc1 (stereo not drawn)	13µM*	1.6µM*	1.8µM*	-104*	21µM*
SMILES	HT1080 IDH1KD tx	DT40 TDP1 no CPT	TDP1 cell CPT	IL-1B inflam inh	HT1080NT lethal
Cc1ccccc1[N+](=O)[O-]	nt	10%	-4%	26	nt
CCN(CC)C(=O)N[C@@H]1C=C2c3cccc4[nH]cc(c34)C[C@@H]2N(C)C1	nt	9.4µM*	21µM*	nt	nt
N#CCCn1cc(C(=O)Nc2ccccc2Cl)c(-c2ccc(F)cc2)n1	-6%	-2%	8%	7	-19%
COC(=O)C(O)(c1ccc(N(C)C(=O)c2cccs2)cc1)C(F)(F)F (stereo not drawn)	-4%	?	3.3µM*	23	13%
CC(=O)Oc1ccc(/C=C/c2cc(OC(C)=O)cc(OC(C)=O)c2)cc1	nt	12µM*	?	nt	nt
O=C(NC1C=CS(=O)(=O)C1)c1sc2ccccc2c1Cl (stereo not drawn)	11µM*	23µM*	?	-97*	16µM*
CC(N)[C@H](O)c1ccccc1 (stereo partly drawn)	nt	0%	3%	nt	nt
COc1ccc2c(c1)NP(=S)(c1ccccc1)N2C (stereo not drawn)	10%	-17%	14%	-4	9%
NS(=O)(=O)c1ccc(CCNC(=O)c2ccc(Cl)c(S(=O)(=O)N3CCCCC3)c2)cc1	-4%	23µM*	?	-5	-41%
Cc1cc([N+](=O)[O-])c2ccccc2[n+]1[O-]	8.2µM*	0.052µM*	0.046µM*	-99*	6.5µM*
CN1CCc2cc(O)cc3c2C1Cc1ccc(O)c(O)c1-3 (stereo not drawn)	nt	2.1µM*	2.6µM*	nt	nt
NC(N)=N/N=C/c1ccc(N(c2ccccc2)c2ccccc2)cc1	?	18µM*	16µM*	-55*	?
COc1cccc(C(=O)C2CCCN(Cc3ccccn3)C2)c1 (stereo not drawn)	2%	?	-1%	0	0%
CNc1ccc2oc(C[C@@H]3OC4(CC[C@@H]3C)O[C@H]([C@@H](C)C(=O)c3ccc[nH]3)[C@H](C)C[C@H]4C)nc2c1C(=O)O (stereo partly drawn)	nt	4.6µM*	2.3µM*	nt	nt
CCOc1ccc(NC(=O)c2c(O)[nH]c(=O)[nH]c2=O)cc1	4%	16µM*	23µM*	14	4%
CC(C)NC(=O)C(C)N1CCN(S(=O)(=O)c2ccc3ccccc3c2)CC1 (stereo not drawn)	-1%	15µM*	18µM*	30	-5%
O=c1cccc2n1CC1CC2CN(S(=O)(=O)c2ccccc2)C1 (stereo not drawn)	4%	-6%	-6%	-3	2%
Cc1ccc(-c2cc(-c3ccc(C)cc3)[n+](-c3ccc(C(=O)O)cc3)c(-c3ccc(C)cc3)c2)cc1	-9%	-22%	-15%	-9	?
O=[N+]([O-])c1cc(I)c(O)c(I)c1	nt	?	8%	nt	nt
CC1CC[C@]2(NC1)OC1CC3C4CC=C5CC(O)CC[C@@]5(C)C4CC[C@]3(C)C1C2C (stereo partly drawn)	nt	5%	12%	nt	nt
C=CCNC(=O)c1ccccc1NC(=O)c1ccc(Cl)c(S(=O)(=O)Nc2cc(C)ccc2C)c1	?	?	18µM*	26	?
C[C@@H]1CN([C@@H](C)CO)C(=O)CCCn2nncc2CO[C@H]1CN(C)C(=O)Oc1ccccc1	5%	-16%	4%	2	0%
